Assay results reported in PubChem BioAssay AID1159580 (chemical genetic matrix, 2015).
Where “and” joins values, the source holds several entries; their conditions need not be identical. Equal values may be shown once. The campaign covered roughly 5,500 compounds. About 2,000 (36%) were called active. Not shown: some 18% with an inconclusive outcome. Rule as the data show it: active = normalized growth mostly below about 0.91 (no sharp cut-off); inconclusive = no clear call, values can overlap the other calls; inactive = mostly above about 0.92. This is one part of the list.

Experiment: chemical genetic growth profiling, strain panel (AID 1159580);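 also: tested at 20 µM; growth read once vehicle control cultures reached saturation at 30 °C; 1 = growth at the plate median or of vehicle wells; lower values mean less growth of the strain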
Details: S. cerevisiae deletion strains, growth OD

Measured: normalized growth

C[C@](N)(Cc1ccc(O)c(O)c1)C(=O)O
inactive: locus YAL013W, strain DEP1, stronger effect = lower value 0.962 | locus YAL021C, strain ccr4, stronger effect = lower value 0.999 | locus YAL026C, strain drs2, stronger effect = lower value 0.968 | locus YAL030W, strain snc1, stronger effect = lower value 0.967 | locus YBL061C, strain skt5, stronger effect = lower value 0.971 | locus YBR009C, strain hhf1, stronger effect = lower value 0.964 | locus YBR021W, strain FUR4, stronger effect = lower value 1.03 | locus YBR023C, strain chs3, stronger effect = lower value 0.957 | locus YBR171W, strain sec66, stronger effect = lower value 0.951 | locus YBR229C, strain ROT2, stronger effect = lower value 0.951 | locus YBR231C, strain swc5, stronger effect = lower value 0.974 | locus YBR279W, strain paf1, stronger effect = lower value 0.96 | locus YCL011C, strain gbp2, stronger effect = lower value 0.912 | locus YCL016C, strain dcc1, stronger effect = lower value 0.92 | locus YCL029C, strain bik1, stronger effect = lower value 0.995 | locus YCL061C, strain MRC1, stronger effect = lower value 0.966 | locus YCL069W, strain vba3, stronger effect = lower value 0.982 | locus YCR088W, strain abp1, stronger effect = lower value 0.991 | locus YDL005C, strain med2, stronger effect = lower value 0.991 | locus YDL035C, strain GPR1, stronger effect = lower value 0.91 | locus YDL040C, strain nat1, stronger effect = lower value 0.989 | locus YDL074C, strain BRE1, stronger effect = lower value 1.01 | locus YDL101C, strain DUN1, stronger effect = lower value 0.987 | locus YDL134C, strain PPH21, stronger effect = lower value 0.974 | locus YDL185W, strain tfp1, stronger effect = lower value 0.988 | locus YDL192W, strain arf1, stronger effect = lower value 0.974 | locus YDR001C, strain nth1, stronger effect = lower value 0.971 | locus YDR069C, strain doa4, stronger effect = lower value 0.936 | locus YDR101C, strain arx1, stronger effect = lower value 1.01 | locus YDR137W, strain rgp1, stronger effect = lower value 0.945 | locus YDR150W, strain NUM1, stronger effect = lower value 0.943 | locus YDR159W, strain sac3, stronger effect = lower value 1 | locus YDR162C, strain NBP2, stronger effect = lower value 0.911 | locus YDR195W, strain ref2 0.984 | locus YDR297W, strain sur2, stronger effect = lower value 0.963 | locus YDR318W, strain mcm21, stronger effect = lower value 0.993 | locus YDR334W, strain swr1, stronger effect = lower value 0.92 | locus YDR335W, strain msn5, stronger effect = lower value 0.961 | locus YDR388W, stronger effect = lower value 1.01 | locus YDR392W, strain spt3, stronger effect = lower value 0.886 | locus YDR502C, strain sam2, stronger effect = lower value 1 | locus YEL003W, strain gim4, stronger effect = lower value 0.992 | locus YEL037C, strain rad23, stronger effect = lower value 0.977 | locus YEL061C, strain CIN8 (second series), stronger effect = lower value 0.977 | locus YEL061C, strain CIN8, stronger effect = lower value 0.978 | locus YER015W, strain faa2, stronger effect = lower value 0.965 | locus YER016W, strain bim1, stronger effect = lower value 0.987 | locus YER110C, stronger effect = lower value 0.971 | locus YER111C, strain swi4, stronger effect = lower value 0.995 | locus YER155C, strain BEM2 (second series), stronger effect = lower value 0.986 | locus YER155C, strain BEM2, stronger effect = lower value 1.02 | locus YER167W, strain BCK2, stronger effect = lower value 0.961 | locus YFR010W, strain ubp6, stronger effect = lower value 0.939 | locus YGL078C, strain dbp3, stronger effect = lower value 0.984 | locus YGL086W, strain mad1, stronger effect = lower value 0.958 | locus YGL167C, strain pmr1, stronger effect = lower value 0.954 | locus YGL173C, strain kem1, stronger effect = lower value 0.941 | locus YGL227W, strain vid30, stronger effect = lower value 0.979 | locus YGL240W, strain doc1, stronger effect = lower value 0.998 | locus YGL248W, strain PDE1, stronger effect = lower value 0.958 | locus YGL253W, strain hxk2, stronger effect = lower value 0.981 | locus YGR078C, strain PAC10, stronger effect = lower value 0.907 | locus YGR135W, strain pre9, stronger effect = lower value 0.973 | locus YGR229C, strain SMI1, stronger effect = lower value 0.917 | locus YGR252W, strain gcn5, stronger effect = lower value 0.908 | locus YHR013C, strain ard1, stronger effect = lower value 0.894 | locus YHR027C, strain rpn1, stronger effect = lower value 0.95 | locus YHR030C, strain SLT2, stronger effect = lower value 0.981 and 1.04 | locus YHR079C, strain IRE1 (second series), stronger effect = lower value 1 | locus YHR079C, strain IRE1, stronger effect = lower value 1.05 | locus YHR094C, strain hxt1, stronger effect = lower value 0.999 | locus YHR129C, strain ARP1, stronger effect = lower value 0.985 | locus YHR142W, strain chs7, stronger effect = lower value 0.913 | locus YHR200W, strain rpn10, stronger effect = lower value 0.981 | locus YIL066C, strain RNR3, stronger effect = lower value 0.882 | locus YIL073C, strain SPO22, stronger effect = lower value 0.793 | locus YIL125W, strain kgd1, stronger effect = lower value 0.99 | locus YIR030C, strain dcg1, stronger effect = lower value 0.987 | locus YJL092W, strain hpr5, stronger effect = lower value 0.966 | locus YJL095W, strain BCK1 (second series), stronger effect = lower value 0.965 | locus YJL095W, strain BCK1, stronger effect = lower value 1.02 | locus YJL115W, strain asf1, stronger effect = lower value 0.953 | locus YJL129C, strain trk1, stronger effect = lower value 0.973 | locus YJL134W, strain LCB3, stronger effect = lower value 0.976 | locus YJL154C, strain vps35, stronger effect = lower value 0.974 | locus YJL164C, strain tpk1, stronger effect = lower value 0.979 | locus YJL166W, strain qcr8, stronger effect = lower value 0.927 | locus YJL168C, strain set2, stronger effect = lower value 0.995 | locus YJL187C, strain SWE1 (second series), stronger effect = lower value 0.985 | locus YJL187C, strain SWE1, stronger effect = lower value 0.978 | locus YJR043C, strain POL32, stronger effect = lower value 0.967 | locus YJR066W, strain TOR1, stronger effect = lower value 0.99
